# PubChem BioAssay AID1259343 (VanderVen Lab, College of Veterinary Medicine, Cornell …, 2017)
# The whole screen tested about 6,200 compounds, of which about 2,900 (47%) were called active. So high a share suggests a set chosen from earlier hits. The list shows a part of the results. Unmarked numbers belong to inactive results. No stated cut-off is given here; in the data, active means inhibition above about 50%; inactive means the rest.
# Assay: Mycobacterium tuberculosis growth inhibition, primary screen (AID 1259343)
# Details: inhibition: at 10 µM, stronger effect = higher value; outcome: 10 uM
row,SMILES,inhibition
1,O=C(Nc1ccn(-c2ccccc2)n1)C1CCCC1,21.5%
2,O=S(=O)(c1cc(Cl)cc(Cl)c1O)N1CCOCC1,19.4%
3,CC(C)Cc1ccc(-c2csc(NC(=O)C3COCCO3)n2)cc1 (stereo unspecified),90.5% (active)
4,Cc1ccc(C)c(Nc2nc(-c3ccc([N+](=O)[O-])cc3)cs2)c1,15.3%
5,S=c1[nH]nc(Cc2ccccc2)o1,-26.6%
6,O=C(NCc1ccc(Cl)cc1)c1c(O)nc2ccccn2c1=O,25.1%
7,CCOc1ccc(Cl)cc1CNc1nnnn1C,-8.06%
8,O=C1CCCCC1Sc1nn(-c2ccc(F)cc2)c(=S)s1 (stereo unspecified),70.1% (active)
9,O=S1(=O)N(CCN2CC=C(c3c[nH]c4cc(F)ccc34)CC2)c2cccc3c2N1CCC3,12.6%
10,Cc1cccc2cc(C(=O)N3C[C@H]4CC=CC[C@H]4C3)oc12,72.4% (active)
11,Cc1c(C(=O)OCC(C)C)[nH]c2c1C(=O)CCC2,60.5% (active)
12,CN(c1ccccc1)c1nnc(C(O)c2cc(F)c(F)c(F)c2)s1 (stereo unspecified),69.1% (active)
13,Cc1cc2c(=O)n(Cc3ccco3)c(SCC(=O)c3cccs3)nc2s1,85.2% (active)
14,Cc1ccc(C2CC2C(=O)Nc2nc(C)c(SCC#N)s2)s1 (stereo unspecified),39.7%
15,O=C(/C=C/c1ccc([N+](=O)[O-])s1)Nc1ccc(F)cc1F,99.5% (active)
16,Cc1cn2nc(NC3CCc4ccccc43)sc2n1 (stereo unspecified),41.4%
17,O=S(=O)(NCCCNS(=O)(=O)c1ccc(Cl)cc1)c1ccc(Cl)cc1,-18.2%
18,O=c1[nH]c(=S)[nH]c2nc(-c3cccs3)cc(C(F)(F)F)c12,34.4%
19,C(=C\c1ccccc1)/CSc1n[nH]c(-c2cccnc2)n1,96.6% (active)
20,COC(=O)C1CCN(C(=O)COc2ccc(OCc3ccccc3)cc2)CC1,81.6% (active)
21,CCN=c1scc(-c2ccc(C)cc2)n1N=C(C)c1ccc(C)o1,42.6%
22,CC1CN(C(=O)Nc2ccccc2C(F)(F)F)c2cccnc2N1 (stereo unspecified),24.7%
23,Cc1[nH]c2ccccc2c1N=Nc1ccc(SC(F)F)cc1,58.3% (active)
24,Nc1[nH]c(N=Nc2nc3c(s2)CCCC3)c2ccccc12,-27.1%
25,O=C(CSc1nnc2ccccn12)Nc1c(Cl)c(Cl)cc(Cl)c1Cl,-1.75%
26,Cc1nc2ccccc2c(=O)n1NC(=S)NC(=O)c1ccc(Br)cc1,40.8%

row,SMILES,inhibition
1,N#Cc1cccc(NCc2c(F)cccc2Cl)c1,30.2%
2,O=C(Nc1cccc(-c2cccc(Cl)c2)c1)C1CCN(C(=O)c2cccnc2)CC1,inactive
3,CCCCCCSC1=C(C#N)C(=O)NC(CO)S1 (stereo unspecified),98.9% (active)
4,CC(C)(C)N=C1NN=C(c2ccc3ccccc3c2)CS1,9.77%
5,CCCCCCNS(=O)(=O)c1ccc(Br)s1,78.5% (active)
6,CN(Cc1cnn(-c2ccc(F)cc2)c1)c1nncc(-c2ccccc2)n1,inactive
7,CNC(=O)c1ccccc1NC(=O)c1ccc(C)c(Br)c1,23.1%
8,Cc1c(C(=O)NCc2ccco2)c(C2CC2)nn1-c1ccc(Cl)c(Cl)c1,91% (active)
9,CSC1(CNc2ccc(Br)cn2)CCOCC1,57.5% (active)
10,Cc1cccc(CN2CCN(Cc3ccc(Cl)c(F)c3)CC2=O)c1,6.7%
11,Cc1cccc(Nc2ccc(NCCNS(=O)(=O)c3ccc(F)cc3)nn2)n1,30.2%
12,CN1C(=CC=NNc2nc3ccccc3s2)C(C)(C)c2ccccc21,97% (active)
13,CC1Sc2ccc(C(=O)N(C)Cc3cccc(Cl)c3)cc2NC1=O (stereo unspecified),30.6%
14,O=C(COc1ccc(F)cc1)NCCc1ccc(OC(F)F)cc1,90.5% (active)
15,O=C(CC(O)(c1ccccc1)C(F)(F)F)N1CCN(Cc2ccc(Cl)cc2)CC1 (stereo unspecified),53.2% (active)
16,O=S(=O)(Nc1cc(Cl)cc(Cl)c1)c1cc(Cl)ccc1Cl,56.9% (active)
17,NC(=O)c1ccc(OCc2cc(Cl)c3c(c2)OCO3)cc1,35.7%
18,Cc1cc(C)c(C)c(C(=O)/C=C/C(=O)O)c1C,85.5% (active)
19,C/C=C/c1c(F)c(F)c(Oc2ccc(C=O)cc2)c(F)c1F,88.6% (active)
20,Nc1nc(-c2ccc(F)cc2)cs1,90.4% (active)
21,O=C(NCCc1ccc(Cl)cc1)N1CCN(c2ccccc2)CC1,13.3%
22,O=C(O)c1cc(-c2cccs2)nn1-c1ccc(Cl)c(Cl)c1,51.3% (active)
23,O=C1c2cccc(O)c2CCN1Cc1ccc(Br)cc1,19.3%
24,Cc1oc(-c2ccccc2)nc1C(=O)NCC1CCCCC1,16.3%
25,CCc1ccc(NC(=O)CCn2cnc3c([nH]c4ccccc43)c2=O)cc1,95.4% (active)
